10 compounds from PubChem BioAssay (NCI) can be followed below.

The panel holds about 79,000 compounds, 15% with a hit somewhere; the sample as a whole holds those more often. Unmarked numbers belong to inactive results. Active and inactive are the calls of the source. No stated cut-off is given here; in the data, active means growth inhibition above about 70%; inactive means the rest.

Assay [1] can be described thus: NCI Yeast Anticancer Drug Screen. Data for the rad50 strain (AID 155).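 Further: 0% = growth of vehicle-only cultures of the same strain.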 Conditions: S. cerevisiae rad50 strain growth inhibition, stronger effect = higher value. The method in brief: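 Inhibition values express reduced yeast growth in compound-treated cultures relative to vehicle-treated controls.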
A short description of assay [2]: NCI Yeast Anticancer Drug Screen. Data for the mec2-1 strain (AID 157). As to conditions: S. cerevisiae mec2-1 strain, stronger effect = higher value. Put shortly: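 mec2-1 yeast strain, carrying an alteration in DNA damage repair or cell cycle control, was exposed to compounds; growth inhibition was measured relative to vehicle-treated controls.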
Assay [3] can be described thus: NCI Yeast Anticancer Drug Screen. Data for the sgs1 mgt1 strain (AID 161).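 Further: 0% = growth of cultures given vehicle only.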 Conditions: S. cerevisiae sgs1 mgt1 strain, stronger effect = higher value. Put shortly: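 This yeast growth screen uses a strain with defined DNA-repair lesions; compound-treated growth is compared with vehicle-treated growth.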
Assay [4] in a line: NCI Yeast Anticancer Drug Screen. Data for the cln2 rad14 strain (AID 165).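 Further: 0% = growth equal to vehicle treated cultures.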 As to conditions: S. cerevisiae cln2 rad14 strain, stronger effect = higher value. Put shortly:
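Yeast carrying cln2 and rad14 alterations (cell cycle control and DNA damage repair) were exposed to compounds. Growth inhibition was measured against vehicle-treated controls.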

A short description of assay [5]: NCI Yeast Anticancer Drug Screen. Data for the bub3 strain (AID 167). Conditions: S. cerevisiae bub3 mutant strain, stronger effect = higher value. The method in brief: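 Steps: expose the mutant yeast strain to compound; grow alongside vehicle-treated cultures; measure growth; express inhibition against the vehicle cultures.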
Assay [6] in a line: NCI Yeast Anticancer Drug Screen. Data for the mlh1 rad18 strain (AID 175). As to conditions: S. cerevisiae mlh1 rad18 strain growth inhibition, stronger effect = higher value. Put shortly: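 Growth inhibition of the yeast strain was measured after compound exposure and expressed relative to vehicle-treated controls. The strain carries defined defects in DNA damage repair.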
[7] abbreviates: at 5.0 µM (retest, dose inferred, filed as 0.5).
[8] abbreviates: at 50.0 µM (retest, dose inferred, filed as 5.0).

`CC1=C(C(=S)Nc2ccc(Cl)c(C(=O)OC(C)C)c2)SCCO1`: the growth inhibition was 27% in assay [1] (setting [7]); 71% (active) in assay [1] (setting [8]); 89.6% (active) in assay [1] (at 50.0 µM); 19% in assay [2] (setting [7]); 54% in assay [2] (setting [8]); 90.2% (active) in assay [2] (at 50.0 µM). Further, the growth inhibition in assay [3] (setting [7]) was 27%; in assay [3] (setting [8]), 90% (active); in assay [3] (at 50.0 µM), 91.5% (active); in assay [4] (setting [7]) it was 25%; in assay [4] (setting [8]) it was 64%; in assay [4] (at 50.0 µM), 47.4%. Moreover, the growth inhibition in assay [5] (setting [7]) was 26%; in assay [5] (setting [8]) it was 95% (active); in assay [5] (at 50.0 µM), 87.1% (active); in assay [6] (setting [7]), 21%; in assay [6] (setting [8]), 50%; in assay [6] (at 50.0 µM), 63.8%.
As for `O=C1C2=C(CCCC2)C(=O)c2ccccc21`, the growth inhibition in assay [1] (setting [7]) was 6%; in assay [1] (setting [8]) it was 76% (active); in assay [1] (at 50.0 µM), 25.4%; in assay [2] (setting [7]) it was 8%; in assay [2] (setting [8]), 79% (active); in assay [2] (at 50.0 µM), 13.7%. For the same compound, the growth inhibition in assay [3] (setting [7]) was 11%; in assay [3] (setting [8]), 71% (active); in assay [3] (at 50.0 µM) it was 28%; in assay [4] (setting [7]), 3%; in assay [4] (setting [8]) it was 15%; in assay [4] (at 50.0 µM), -30.5%. The growth inhibition in assay [5] (setting [7]) is 35%; in assay [5] (setting [8]), 79% (active); in assay [5] (at 50.0 µM), 60.4%; in assay [6] (setting [7]), 7%; in assay [6] (setting [8]), 43%; in assay [6] (at 50.0 µM) it was 68.5%.
Turning to `COC1=CC(=O)c2c(O)c3c(c(O)c2C1=O)C=C(C)OC3O` (stereo not given), the growth inhibition is -3% in assay [1] (setting [7]); 34% in assay [1] (setting [8]); 85.5% (active) in assay [1] (at 50.0 µM); -2% in assay [2] (setting [7]); 31% in assay [2] (setting [8]); 88% (active) in assay [2] (at 50.0 µM). Also, the growth inhibition in assay [3] (setting [7]) is -27%; in assay [3] (setting [8]), 22%; in assay [3] (at 50.0 µM), 89% (active); in assay [4] (setting [7]), 7%; in assay [4] (setting [8]), 20%; in assay [4] (at 50.0 µM) it was 47.1%. The growth inhibition in assay [5] (setting [7]) was -4%; in assay [5] (setting [8]) it was 44%; in assay [5] (at 50.0 µM), 85.8% (active); in assay [6] (setting [7]) it was -9%; in assay [6] (setting [8]), 52%; in assay [6] (at 50.0 µM), 89.3% (active).
On to `OC1CC2OC2C1O` (stereo not given), for which the growth inhibition is -2% in assay [1] (setting [7]); 3% in assay [1] (setting [8]); -6.25% in assay [1] (at 50.0 µM); -5% in assay [2] (setting [7]); 3% in assay [2] (setting [8]); 3.75% in assay [2] (at 50.0 µM). The growth inhibition was -2% in assay [3] (setting [7]); 1% in assay [3] (setting [8]); -4.95% in assay [3] (at 50.0 µM); -1% in assay [4] (setting [7]); -1% in assay [4] (setting [8]); 69.6% in assay [4] (at 50.0 µM). In addition, the growth inhibition in assay [5] (setting [7]) is 2%; in assay [5] (setting [8]), 7%; in assay [5] (at 50.0 µM), 18.6%; in assay [6] (setting [7]), -1%; in assay [6] (setting [8]), 2%; in assay [6] (at 50.0 µM), -11.4%.
Take `O=S1(=O)C(C(O)(c2ccccc2)c2ccccc2)CCCN1c1ccccc1` (stereo not given): the growth inhibition in assay [1] (setting [7]) was 4%; in assay [1] (setting [8]), 32%; in assay [1] (at 50.0 µM) it was 76.5% (active); in assay [2] (setting [7]), -8%; in assay [2] (setting [8]), 0%; in assay [2] (at 50.0 µM) it was 31.4%. Further, the growth inhibition in assay [3] (setting [7]) was -1%; in assay [3] (setting [8]), 16%; in assay [3] (at 50.0 µM), 70.5% (active); in assay [4] (setting [7]) it was 1%; in assay [4] (setting [8]), -19%; in assay [4] (at 50.0 µM), 12.2%. Also, the growth inhibition in assay [5] (setting [7]) is 0%; in assay [5] (setting [8]) it was 3%; in assay [5] (at 50.0 µM), 21.4%; in assay [6] (setting [7]), -2%; in assay [6] (setting [8]), -87%; in assay [6] (at 50.0 µM), 25.4%.
On to `O=C1CNC(=O)c2cc(Cl)ccc2N1`, for which the growth inhibition was 46% in assay [1] (setting [7]); 45% in assay [1] (setting [8]); -8.75% in assay [1] (at 50.0 µM); 25% in assay [2] (setting [7]); 32% in assay [2] (setting [8]); -26.1% in assay [2] (at 50.0 µM). The growth inhibition in assay [3] (setting [7]) is 34%; in assay [3] (setting [8]) it was 44%; in assay [3] (at 50.0 µM), 8.6%; in assay [4] (setting [7]) it was 28%; in assay [4] (setting [8]) it was 29%; in assay [4] (at 50.0 µM) it was 13.9%. Further, the growth inhibition was 34% in assay [5] (setting [7]); 67% in assay [5] (setting [8]); 40.1% in assay [5] (at 50.0 µM); 44% in assay [6] (setting [7]); 42% in assay [6] (setting [8]); -2.1% in assay [6] (at 50.0 µM).
In the case of `N#CN1CCCC(O)c2sc3ccccc3c2CC1` (stereo not given), the growth inhibition was 3% in assay [1] (setting [7]); 9% in assay [1] (setting [8]); 56.4% in assay [1] (at 50.0 µM); 1% in assay [2] (setting [7]); 17% in assay [2] (setting [8]); 11.5% in assay [2] (at 50.0 µM). For the same compound, the growth inhibition in assay [3] (setting [7]) is 1%; in assay [3] (setting [8]) it was 3%; in assay [3] (at 50.0 µM) it was 38.9%; in assay [4] (setting [7]) it was 3%; in assay [4] (setting [8]), -7%; in assay [4] (at 50.0 µM) it was 9.85%. The growth inhibition was -2% in assay [5] (setting [7]); 1% in assay [5] (setting [8]); 7.3% in assay [5] (at 50.0 µM); -1% in assay [6] (setting [7]); -1% in assay [6] (setting [8]); -0.65% in assay [6] (at 50.0 µM).
Turning to `CCCCCCCCC(=O)NCCCNCCCNC(=O)CCCCCCCC`, the growth inhibition in assay [1] (setting [7]) was -17%; in assay [1] (setting [8]), -17%; in assay [1] (at 50.0 µM) it was 69%; in assay [2] (setting [7]) it was -18%; in assay [2] (setting [8]), -18%; in assay [2] (at 50.0 µM), 50.2%. In addition, the growth inhibition in assay [3] (setting [7]) was -4%; in assay [3] (setting [8]), -4%; in assay [3] (at 50.0 µM), 66.3%; in assay [4] (setting [7]) it was -22%; in assay [4] (setting [8]) it was -22%; in assay [4] (at 50.0 µM), 92.2% (active). The growth inhibition is -28% in assay [5] (setting [7]); -28% in assay [5] (setting [8]); 90.8% (active) in assay [5] (at 50.0 µM); -11% in assay [6] (setting [7]); -11% in assay [6] (setting [8]); 89.3% (active) in assay [6] (at 50.0 µM).
For `CCN(CC)CCO/N=C1\CC[C@H]2[C@@H]3CCc4cc(OC)ccc4[C@H]3CC[C@]12C`, the growth inhibition was 31% in assay [1] (setting [7]); 99% (active) in assay [1] (setting [8]); 89.1% (active) in assay [1] (at 50.0 µM); 27% in assay [2] (setting [7]); 98% (active) in assay [2] (setting [8]); 92.2% (active) in assay [2] (at 50.0 µM). In addition, the growth inhibition in assay [3] (setting [7]) is 58%; in assay [3] (setting [8]) it was 98% (active); in assay [3] (at 50.0 µM) it was 91.3% (active); in assay [4] (setting [7]) it was 67%; in assay [4] (setting [8]), 98% (active); in assay [4] (at 50.0 µM), 89% (active). The growth inhibition in assay [5] (setting [7]) is 66%; in assay [5] (setting [8]), 98% (active); in assay [5] (at 50.0 µM), 90.7% (active); in assay [6] (setting [7]), 34%; in assay [6] (setting [8]) it was 99% (active); in assay [6] (at 50.0 µM), 89.7% (active).
Take `CCC12C=CCN3CCC4(c5cc(C(c6ccccn6)c6cc7ccccc7n6C)c(OC)cc5N(C)C4C(O)(C(=O)OC)C1OC(C)=O)C32` (stereo not given): the growth inhibition in assay [1] (setting [7]) is 4%; in assay [1] (setting [8]), 0%; in assay [1] (at 50.0 µM) it was 68.3%; in assay [2] (setting [7]) it was 46%; in assay [2] (setting [8]), 0%; in assay [2] (at 50.0 µM), 81.5% (active). Further, the growth inhibition in assay [3] (setting [7]) was -1%; in assay [3] (setting [8]), 2%; in assay [3] (at 50.0 µM) it was 49.6%; in assay [4] (setting [7]), -2%; in assay [4] (setting [8]), -5%; in assay [4] (at 50.0 µM) it was 83.3% (active). Moreover, the growth inhibition was -2% in assay [5] (setting [7]); -3% in assay [5] (setting [8]); 65% in assay [5] (at 50.0 µM); 3% in assay [6] (setting [7]); 11% in assay [6] (setting [8]); 94.7% (active) in assay [6] (at 50.0 µM).
